# Assay results: the supplement of paper PMC6607015
# Counter-ions that a name gives are not always drawn.
# Assays:
# Conditions in all cases: compound concentration in added solution (µM; 5 µl added to 20 µl cells): 10; 18 h
# A431 [1] = experiment: LBPA endosome anti-LBPA integrated intensity (sum per cell), Z-score; higher = more LBPA staining
# Outline: (§1)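 Each value is a Z-score normalised in AcuityXpress from per-cell integrated LBPA or filipin intensity, taken over the whole cell or within LBPA endosomes. Duplicate 384-well imaging plates held 5 µl of 10 µM compound solution, onto which 3,500 HeLa MZ or A431 cells in 20 µl were seeded per well. After 18 h the cells were fixed in 4% PFA, stained with 6C4 anti-LBPA antibody, filipin, propidium iodide and CellTracker green, imaged four times per well at 20× and segmented in MetaXpress.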
# HeLa MZ [2] = experiment: as above
# Outline: as §1
# A431 [3] = experiment: whole-cell filipin (free cholesterol) integrated intensity, Z-score; higher = more cholesterol staining
# Outline: as §1
# HeLa MZ [4] = experiment: as above
# Outline: as §1
# A431 [5] = experiment: filipin (cholesterol) integrated intensity within LBPA endosomes, Z-score; higher = more cholesterol in LBPA endosomes
# Outline: as §1
# HeLa MZ [6] = experiment: as above
# Outline: as §1
SMILES,LBPA endosome anti-LBPA integrated intensity (z-score) (A431 [1]),LBPA endosome anti-LBPA integrated intensity (z-score) (HeLa MZ [2]),whole-cell filipin (z-score) (A431 [3]),whole-cell filipin (z-score) (HeLa MZ [4]),filipin (z-score) (A431 [5]),filipin (z-score) (HeLa MZ [6])
Cc1c(Cl)cccc1Nc1ncccc1C(=O)O [Clonixin Lysinate],-0.476,-1.1,-0.0028,-0.353,-0.486,-0.62
Clc1cnccn1 [2-Chloropyrazine],-0.346,-0.401,0.139,-0.365,-0.401,-0.492
N=C(N)c1ccc(OCCCCCOc2ccc(C(=N)N)cc2)cc1 [Pentamidine isethionate],-0.319,-1.47,-0.429,-0.57,-0.313,-0.712
Cn1c(=O)c2nc[nH]c2n(C)c1=O [Theophylline monohydrate],-0.668,-1.36,-0.516,-0.207,-0.57,-0.492
Cc1ncc(C[n+]2csc(CCO)c2C)c(N)n1 [Thiamine hydrochloride],-0.398,-0.0332,0.0289,-0.0399,-0.382,-0.539
C[N+](C)(C)CCOC(N)=O [Carbachol],-0.538,-0.848,-0.548,-0.381,-0.44,-0.42
Nc1nc(NC2CC2)c2ncn([C@H]3C=C[C@@H](CO)C3)c2n1 [Abacavir Sulfate],-0.557,-0.156,-0.517,-0.596,-0.478,-0.612
"CN(Cc1cnc2nc(N)nc(N)c2n1)c1ccc(C(=O)N[C@@H](CCC(=O)O)C(=O)O)cc1 (racemic) [Amethopterin (R,S)]",-0.376,2.61,0.379,2.03,-0.749,-0.934
CC(N)CCCC(C)(C)O (stereo not drawn) [Heptaminol hydrochloride],-0.451,-1.1,-0.647,-0.285,-0.442,-0.477
CN1[C@@H]2CC[C@H]1C[C@@H](OC(=O)c1c[nH]c3ccccc13)C2 [Tropisetron HCl],-0.35,0.869,-0.234,-0.504,-0.29,0.0878
NCCNCCNCCNCCN [Tetraethylenepentamine pentahydrochloride],-0.276,-0.00928,0.0109,0.146,-0.392,-0.197
COc1ccc(C(=O)c2ccccc2O)c(O)c1 [Dioxybenzone],-0.417,0.711,-0.27,0.232,-0.379,-0.234
CN(C(=O)CN(CCO)CC(=O)N(C)C(C)(C)Cc1ccccc1)C(C)(C)Cc1ccccc1 [Oxethazaine],1.71,0.996,1.26,0.298,1.53,2.17
Nc1nc2c(ncn2COCCO)c(=O)[nH]1 [Acyclovir],-0.598,-1.1,-1.13,-0.395,-0.557,-0.66
CC(=O)Oc1cc(C(F)(F)F)ccc1C(=O)O [Triflusal],-0.556,-0.553,-0.393,0.0625,-0.513,-0.544
CN1CCN(CCCN2c3ccccc3Sc3ccc(C(F)(F)F)cc32)CC1 [Trifluoperazine dihydrochloride],1.83,-0.0806,-0.826,0.153,2.06,3.01
CCN(CC)CCNC(=O)COc1ccc(OC)cc1 [Mefexamide hydrochloride],-0.352,0.346,-0.627,-0.811,-0.519,-0.36
CCN(CC)Cc1cc(Nc2ccnc3cc(Cl)ccc23)ccc1O [Amodiaquin dihydrochloride dihydrate],2.13,2.23,0.894,-0.209,1.78,1.72
CCCCCN(C)CCC(O)(P(=O)(O)O)P(=O)(O)O [Ibandronate sodium],-0.326,0.467,-0.0185,0.267,-0.423,-0.352

SMILES,LBPA endosome anti-LBPA integrated intensity (z-score) (A431 [1]),LBPA endosome anti-LBPA integrated intensity (z-score) (HeLa MZ [2]),whole-cell filipin (z-score) (A431 [3]),whole-cell filipin (z-score) (HeLa MZ [4]),filipin (z-score) (A431 [5]),filipin (z-score) (HeLa MZ [6])
NS(=O)(=O)c1cc(C(=O)O)cc(N2CCCC2)c1Oc1ccccc1 [Piretanide],-0.606,-1.16,-0.2,0.517,-0.411,-0.576
CN1CCC[C@@H]1CCO[C@](C)(c1ccccc1)c1ccc(Cl)cc1 [Clemastine fumarate],2.28,0.882,0.619,-0.348,2.73,1.84
CS(=O)(=O)Nc1ccc([N+](=O)[O-])cc1Oc1ccccc1 [Nimesulide],-0.535,-0.741,-0.718,-0.259,-0.551,-0.716
Cc1c(OCC(F)(F)F)ccnc1C[S+]([O-])c1nc2ccccc2[nH]1 (stereo not drawn) [Lansoprazole],-0.504,0.142,0.199,0.176,-0.31,-0.222
N=C(NCCCCCCNC(=N)NC(=N)Nc1ccc(Cl)cc1)NC(=N)Nc1ccc(Cl)cc1 [Chlorhexidine],-0.526,-0.794,-1.08,-1.91,-0.271,-0.107
CS(=O)(=O)OCCCCOS(C)(=O)=O [Busulfan],-0.537,-0.499,-0.466,0.544,-0.535,-0.476
CC(=O)N[C@@H](CS)C(=O)O [Acetylcysteine],-0.477,-0.307,-0.0556,-0.751,-0.4,-0.456
CN(C)c1ccc(O)c2c1C[C@H]1C[C@H]3[C@H](N(C)C)C(O)=C(C(N)=O)C(=O)[C@@]3(O)C(O)=C1C2=O [Minocycline hydrochloride],-0.618,-1.91,-1.01,-1.52,-0.639,-0.888
CC=CC(=O)N(CC)c1ccccc1C [Crotamiton],-0.66,-1.3,-0.358,-0.316,-0.501,-0.424
CC(N)C12CC3CC(CC(C3)C1)C2 (stereo not drawn) [Rimantadine Hydrochloride],-0.677,-0.134,-0.496,0.106,-0.59,-0.56
CCOc1ccc(NC(C)=O)cc1 [Phenacetin],-0.594,-0.322,-0.814,-0.392,-0.555,-0.582
CC1CC(OC(=O)c2ccccc2O)CC(C)(C)C1 (stereo not drawn) [Homosalate],-0.265,-0.48,-0.0483,0.0325,-0.434,-0.566
CN1CCN2c3ncccc3Cc3ccccc3C2C1 (stereo not drawn) [Mirtazapine],-0.296,0.0872,-0.206,0.74,-0.391,0.392
Nc1nc(N)c2nc(-c3ccccc3)c(N)nc2n1 [Triamterene],0.172,-1.01,-0.647,-1.14,-0.443,-0.487
S=c1[nH]cnc2nc[nH]c12 [Mercaptopurine],-0.731,-1.06,-0.622,-1.37,-0.742,-0.984
C=C1c2cccc(O)c2C(=O)C2=C(O)[C@]3(O)C(=O)C(C(N)=O)=C(O)[C@@H](N(C)C)[C@@H]3[C@@H](O)[C@H]12 [Methacycline hydrochloride],-0.461,-0.934,0.119,-0.217,-0.402,-0.642
Nc1ccc(S(N)(=O)=O)cc1 [Sulfanilamide],-0.59,-0.84,-0.27,0.397,-0.496,-0.373
CCOC(=O)/C=C(C)/C=C/C=C(C)/C=C/c1c(C)cc(OC)c(C)c1C [Etretinate],-0.297,0.358,0.197,-0.112,-0.399,-0.321
Cc1nnc(SCC2=C(C(=O)O)N3C(=O)[C@@H](NC(=O)Cn4cnnn4)[C@H]3SC2)s1 [Cefazolin sodium salt],-0.481,-0.611,-0.424,-0.218,-0.384,-0.417
